Measured values from PubChem BioAssay (NCI).
About 79,000 compounds went through this panel and 15% of them were active in at least one assay; those are over-represented in the sample as a whole. A number with no mark means an inactive call. The source made the active and inactive calls. Rule as the data show it: active = growth inhibition above about 70%; inactive = the rest.

Assay: NCI Yeast Anticancer Drug Screen. Data for the cln2 rad14 strain (AID 165);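 also: 0% = growth equal to vehicle treated cultures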
Details: S. cerevisiae cln2 rad14 strain, hits give high values
Method: Growth inhibition of yeast strains with defined genetic alterations is measured as a screen for potential anti-cancer activity. Selected strains with alterations in DNA damage repair or cell cycle control were exposed to compounds and growth inhibition was measured relative to vehicle treated controls. The strain used in this assay is cln2 rad14

[1] = at 5.0 µM (retest, dose inferred, filed as 0.5)
[2] = at 50.0 µM (retest, dose inferred, filed as 5.0)

SMILES | growth inhibition [1] [%] | growth inhibition [2] | growth inhibition (at 50.0 µM)
Cn1c(N)nc(-c2ccc(Cl)cc2)c1SSc1c(-c2ccc(Cl)cc2)nc(N)n1C | 37 | -3% | 92% (active)
COC(=O)C1=C(C(=O)OC)C2(C)C=CC1O2 (configuration not stated) | -46 | -7% | 19.1%
COc1ccc(C2c3cc4c(cc3OC(C)(O)C2C)OCO4)c(OC)c1 (configuration not stated) | 5 | 51% | 89.3% (active)
OC(c1ccc(F)cc1)(c1ccc(F)cc1)C1CC1 | 41 | 73% (active) | 28.9%
CC(=O)SCCC[Si](C)(C)CCCSC(C)=O | -6 | 54% | 39%
O=CC=C(c1ccccc1)c1ccccc1 | 36 | 99% (active) | 39.1%
O=C(NNc1ccnc2cc(Cl)ccc12)/C(=C\c1ccccc1Cl)NC(=O)c1ccccc1 | 8 | 22% | 55.4%
COC1=CC(=O)C(C2(OC(C)C)OC(=O)C(Cl)=C2Cl)=CC1=O (configuration not stated) | 30 | 99% (active) | 63.5%
N#Cc1ccc(C2NN=CC23C(=O)c2ccccc2OC3c2ccccc2)cc1 (configuration not stated) | -16 | 38% | 61%
CCOC(=O)c1cnc2c(C(F)(F)F)cccc2c1N=[N+]=[N-] | 45 | 24% | 84.7% (active)
CO[C@H]1C[C@](C)(O)Cc2cc3c(c(O)c21)C(=O)c1c(O)cc2c(c1C3=O)O[C@@H]1O[C@@]2(C)[C@H](O)[C@@H](N(C)C)[C@@H]1O | 25 | 31% | 21.9%
BrCC[P+](c1ccccc1)(c1ccccc1)c1ccccc1 | 43 | 98% (active) | 73.8% (active)
COC1=CC(=O)C2C(C1=O)C(c1ccc(Cl)cc1)[C@@H]2C (some centres not stated) | 30 | 98% (active) | 90.5% (active)
COc1ccc(-c2cn(-c3ccc(I)cc3)c3ncnc(N)c23)cc1 | 4 | 65% | -0.5%
